The record followed here is ChEMBL document CHEMBL3988442, “University of Dundee, Small-Polar-MMV Screening Library” (2021).

Holding throughout (parameters): scale not given: direction of the effect not stated beside the values
In assay [1] the target is Protein translocase subunit SecA (Escherichia coli (strain K12)) (UniProt P10408). The experiment in a line: Assay to Identify E. coli SecA ATPase Inhibitors. The class given is functional. Particulars: 30 µM.
In assay [2] the target is T1, Ubiquitin-activating enzyme e1, putative (Leishmania donovani (strain BPK282A1)) (UniProt E9BSI1).
T1 sequence (whole entry): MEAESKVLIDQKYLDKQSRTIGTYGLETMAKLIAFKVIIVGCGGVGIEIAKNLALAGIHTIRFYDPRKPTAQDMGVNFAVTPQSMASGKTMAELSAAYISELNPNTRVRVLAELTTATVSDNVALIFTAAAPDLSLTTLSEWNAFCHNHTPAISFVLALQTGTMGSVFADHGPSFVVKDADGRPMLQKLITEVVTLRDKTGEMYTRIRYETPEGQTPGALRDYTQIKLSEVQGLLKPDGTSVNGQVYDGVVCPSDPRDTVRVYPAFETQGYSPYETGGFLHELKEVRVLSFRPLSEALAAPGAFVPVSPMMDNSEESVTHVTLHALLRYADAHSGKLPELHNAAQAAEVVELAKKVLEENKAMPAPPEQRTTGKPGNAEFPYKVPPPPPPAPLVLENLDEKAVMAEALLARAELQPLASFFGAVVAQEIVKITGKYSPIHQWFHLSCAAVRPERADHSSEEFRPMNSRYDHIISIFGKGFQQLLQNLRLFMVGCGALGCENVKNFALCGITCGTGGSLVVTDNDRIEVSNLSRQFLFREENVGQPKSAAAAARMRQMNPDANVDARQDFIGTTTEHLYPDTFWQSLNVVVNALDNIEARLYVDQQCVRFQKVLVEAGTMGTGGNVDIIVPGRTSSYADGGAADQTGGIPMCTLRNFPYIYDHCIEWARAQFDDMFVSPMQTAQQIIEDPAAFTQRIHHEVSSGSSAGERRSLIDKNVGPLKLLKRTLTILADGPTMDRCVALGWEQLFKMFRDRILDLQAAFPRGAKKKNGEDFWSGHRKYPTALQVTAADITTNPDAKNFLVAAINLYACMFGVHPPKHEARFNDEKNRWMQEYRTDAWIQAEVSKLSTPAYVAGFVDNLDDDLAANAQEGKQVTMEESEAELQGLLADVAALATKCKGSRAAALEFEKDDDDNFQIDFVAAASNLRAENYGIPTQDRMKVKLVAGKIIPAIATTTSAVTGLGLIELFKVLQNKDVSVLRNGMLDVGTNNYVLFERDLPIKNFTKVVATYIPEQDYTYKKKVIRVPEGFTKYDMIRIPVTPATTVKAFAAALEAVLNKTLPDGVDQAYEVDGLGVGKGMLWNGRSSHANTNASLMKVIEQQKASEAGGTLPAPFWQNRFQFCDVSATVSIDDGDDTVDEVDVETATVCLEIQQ
Briefly: Leishmania donovani Ubiquitin Activating Enzyme (LdE1). The assay is classed as functional. Particulars: 30 µM.

The target in assay [3] is Sialic acid-binding Ig-like lectin 9 (Homo sapiens) (UniProt Q9Y336). Briefly: Hs-Siglec9 ALPHAscreen SOP 20170721. Particulars: 10 µM.
Chain of Sialic acid-binding Ig-like lectin 9 (Homo sapiens) (Q9Y336 whole entry): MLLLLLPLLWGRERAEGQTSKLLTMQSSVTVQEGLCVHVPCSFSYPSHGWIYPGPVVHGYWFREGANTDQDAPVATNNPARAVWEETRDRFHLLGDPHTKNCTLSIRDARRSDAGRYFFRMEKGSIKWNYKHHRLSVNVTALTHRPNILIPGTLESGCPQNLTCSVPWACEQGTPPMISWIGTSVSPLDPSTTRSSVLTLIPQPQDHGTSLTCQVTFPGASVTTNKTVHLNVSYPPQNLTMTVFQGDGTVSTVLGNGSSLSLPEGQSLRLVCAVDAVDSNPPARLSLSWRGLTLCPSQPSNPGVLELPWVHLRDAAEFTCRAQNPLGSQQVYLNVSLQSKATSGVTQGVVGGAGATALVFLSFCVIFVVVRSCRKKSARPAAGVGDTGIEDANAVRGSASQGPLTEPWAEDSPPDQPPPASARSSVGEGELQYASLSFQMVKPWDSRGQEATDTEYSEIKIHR
Another assay has as its system Trypanosoma cruzi. The experiment in a line: Trypanosoma cruzi phosphomannomutase and mannose-1-phosphate guanylyltransferase assay. The assay is classed as functional. To be noted: 10 µM.
The target of assay [4] is T2, Arginase-2, mitochondrial (Homo sapiens) (UniProt P78540).
T2 sequence (whole entry): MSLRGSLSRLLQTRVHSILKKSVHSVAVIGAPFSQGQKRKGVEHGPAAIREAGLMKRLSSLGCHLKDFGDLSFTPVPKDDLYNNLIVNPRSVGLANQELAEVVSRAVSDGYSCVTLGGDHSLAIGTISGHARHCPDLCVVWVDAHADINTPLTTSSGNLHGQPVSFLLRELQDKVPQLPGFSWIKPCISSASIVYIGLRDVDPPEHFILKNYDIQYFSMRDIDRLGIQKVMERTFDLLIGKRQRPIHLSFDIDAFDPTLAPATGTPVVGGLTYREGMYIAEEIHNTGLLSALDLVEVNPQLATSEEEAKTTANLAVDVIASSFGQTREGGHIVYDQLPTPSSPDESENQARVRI
Briefly: in vitro enzyme assay to detect the production of urea directly proportional to the activity of Arginase II. Note: in the data most compounds retested in dose-response had high values. The assay is classed as functional. To be noted: 33.3 µM.

Assay [5] deals with T3, Proteasome subunit beta (Trypanosoma cruzi) (UniProt O96673).
T3 sequence (whole entry): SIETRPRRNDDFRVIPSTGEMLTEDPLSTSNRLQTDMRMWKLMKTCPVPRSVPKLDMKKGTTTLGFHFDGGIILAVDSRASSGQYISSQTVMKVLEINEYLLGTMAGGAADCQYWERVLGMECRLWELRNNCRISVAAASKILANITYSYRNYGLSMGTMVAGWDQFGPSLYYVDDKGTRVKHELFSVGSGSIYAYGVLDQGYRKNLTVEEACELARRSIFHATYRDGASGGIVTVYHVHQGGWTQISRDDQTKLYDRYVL
Briefly: Trypanosoma cruzi proteasome chymotrypsin-like activity (TcProtChymo) assay. Note: in the data most compounds retested in dose-response had high values. The class given is functional. Particulars: 9.37 µM.

For a further assay, the species on record is Homo sapiens. Briefly: To identify inhibition of the IFN signalling (Jak-Stat) pathway via expression of an eGFP reporter gene under the control of an IFN-stimulated response element (ISRE) containing MxA promoter. The class given is functional. To be noted: 30 µM. (In general: Reporter assays use an easily measured gene product as a stand-in for the process of interest.)

Assay [6] concerns the target T4, Tyrosyl-tRNA synthetase, putative (Trypanosoma cruzi (strain CL Brener)) (UniProt Q4DSP6).
T4 sequence (whole entry): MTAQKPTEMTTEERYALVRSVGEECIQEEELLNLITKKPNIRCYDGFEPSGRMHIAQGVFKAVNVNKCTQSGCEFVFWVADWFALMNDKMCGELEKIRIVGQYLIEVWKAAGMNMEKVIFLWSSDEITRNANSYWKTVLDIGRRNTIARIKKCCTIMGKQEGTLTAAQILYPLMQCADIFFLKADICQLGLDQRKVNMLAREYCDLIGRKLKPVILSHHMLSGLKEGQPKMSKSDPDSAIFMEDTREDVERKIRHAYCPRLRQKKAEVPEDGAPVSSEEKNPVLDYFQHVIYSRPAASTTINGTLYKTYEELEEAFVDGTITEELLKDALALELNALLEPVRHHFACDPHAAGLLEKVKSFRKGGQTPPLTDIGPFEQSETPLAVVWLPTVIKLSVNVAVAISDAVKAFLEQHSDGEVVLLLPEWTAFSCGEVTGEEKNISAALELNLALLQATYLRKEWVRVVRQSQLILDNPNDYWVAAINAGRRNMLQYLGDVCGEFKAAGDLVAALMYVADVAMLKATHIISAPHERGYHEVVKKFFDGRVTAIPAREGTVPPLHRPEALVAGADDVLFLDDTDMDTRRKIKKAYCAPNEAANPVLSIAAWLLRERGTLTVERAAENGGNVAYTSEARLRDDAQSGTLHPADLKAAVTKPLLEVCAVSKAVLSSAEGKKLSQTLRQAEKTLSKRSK
The experiment in a line: Trypanosoma cruzi tyrosyl tRNA synthetase (TcYRS) _High Tyrosine SOP. Note: in the data most compounds retested in dose-response had high values. The class given is functional. To be noted: 30 µM.

For assay [7], the target named is T4, Tyrosyl-tRNA synthetase, putative (Trypanosoma cruzi (strain CL Brener)). The experiment in a line: Trypanosoma cruzi tyrosyl tRNA synthetase (TcYRS) SOP. To be noted: 30 µM. The class given is functional.
Assay [8] deals with Chromo domain-containing protein 1 (Saccharomyces cerevisiae (strain ATCC 204508 / S288c) (Baker's yeast)) (UniProt P32657). The experiment in a line: ScCHD-1 Enzyme Inhibition Assay. Note: in the data most compounds retested in dose-response had high values. The class given is functional. Particulars: 30 µM.
Chain of Chromo domain-containing protein 1 (Saccharomyces cerevisiae (strain ATCC 204508 / S288c) (Baker's yeast)) (P32657 whole entry, the tested form may be a part): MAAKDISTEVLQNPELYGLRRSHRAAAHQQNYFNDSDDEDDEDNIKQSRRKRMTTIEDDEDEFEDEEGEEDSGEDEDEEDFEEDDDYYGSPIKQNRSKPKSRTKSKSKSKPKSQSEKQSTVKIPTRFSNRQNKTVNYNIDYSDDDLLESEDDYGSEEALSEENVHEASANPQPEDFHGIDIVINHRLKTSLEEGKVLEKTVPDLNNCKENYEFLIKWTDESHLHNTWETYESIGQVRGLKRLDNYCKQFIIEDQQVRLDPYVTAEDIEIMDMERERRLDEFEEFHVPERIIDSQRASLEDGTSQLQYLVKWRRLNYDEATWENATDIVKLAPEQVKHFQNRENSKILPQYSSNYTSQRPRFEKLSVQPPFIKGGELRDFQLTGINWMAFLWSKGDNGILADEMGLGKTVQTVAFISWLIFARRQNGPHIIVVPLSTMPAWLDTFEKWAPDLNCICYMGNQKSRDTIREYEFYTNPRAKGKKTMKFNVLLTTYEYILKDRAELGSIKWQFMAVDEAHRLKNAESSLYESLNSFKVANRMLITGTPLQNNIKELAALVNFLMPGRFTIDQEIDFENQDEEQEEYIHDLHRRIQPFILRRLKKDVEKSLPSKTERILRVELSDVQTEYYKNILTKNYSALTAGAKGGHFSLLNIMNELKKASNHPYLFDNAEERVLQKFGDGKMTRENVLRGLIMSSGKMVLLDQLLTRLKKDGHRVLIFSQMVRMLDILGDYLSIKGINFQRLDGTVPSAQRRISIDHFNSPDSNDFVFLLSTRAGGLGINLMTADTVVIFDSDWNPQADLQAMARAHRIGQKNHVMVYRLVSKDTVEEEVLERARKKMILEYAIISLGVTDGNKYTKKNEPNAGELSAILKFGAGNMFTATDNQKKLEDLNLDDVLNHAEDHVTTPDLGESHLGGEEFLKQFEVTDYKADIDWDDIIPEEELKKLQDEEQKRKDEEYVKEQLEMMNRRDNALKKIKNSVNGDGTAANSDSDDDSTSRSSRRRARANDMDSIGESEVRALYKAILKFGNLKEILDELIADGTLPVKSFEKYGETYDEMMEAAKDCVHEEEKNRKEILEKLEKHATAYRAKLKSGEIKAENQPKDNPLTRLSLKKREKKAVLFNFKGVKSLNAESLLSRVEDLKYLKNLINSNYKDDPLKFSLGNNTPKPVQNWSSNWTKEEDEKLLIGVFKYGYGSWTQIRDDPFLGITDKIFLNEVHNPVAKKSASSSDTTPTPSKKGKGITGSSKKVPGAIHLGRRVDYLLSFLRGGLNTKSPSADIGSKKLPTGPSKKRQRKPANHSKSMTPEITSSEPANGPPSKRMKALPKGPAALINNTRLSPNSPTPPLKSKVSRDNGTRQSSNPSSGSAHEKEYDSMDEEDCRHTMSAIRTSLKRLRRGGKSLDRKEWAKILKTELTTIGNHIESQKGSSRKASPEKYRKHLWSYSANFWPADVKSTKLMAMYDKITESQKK

For part of these data: Measured potencies and affinities stand elsewhere.

Chain of Protein translocase subunit SecA (Escherichia coli (strain K12)) (P10408 whole entry): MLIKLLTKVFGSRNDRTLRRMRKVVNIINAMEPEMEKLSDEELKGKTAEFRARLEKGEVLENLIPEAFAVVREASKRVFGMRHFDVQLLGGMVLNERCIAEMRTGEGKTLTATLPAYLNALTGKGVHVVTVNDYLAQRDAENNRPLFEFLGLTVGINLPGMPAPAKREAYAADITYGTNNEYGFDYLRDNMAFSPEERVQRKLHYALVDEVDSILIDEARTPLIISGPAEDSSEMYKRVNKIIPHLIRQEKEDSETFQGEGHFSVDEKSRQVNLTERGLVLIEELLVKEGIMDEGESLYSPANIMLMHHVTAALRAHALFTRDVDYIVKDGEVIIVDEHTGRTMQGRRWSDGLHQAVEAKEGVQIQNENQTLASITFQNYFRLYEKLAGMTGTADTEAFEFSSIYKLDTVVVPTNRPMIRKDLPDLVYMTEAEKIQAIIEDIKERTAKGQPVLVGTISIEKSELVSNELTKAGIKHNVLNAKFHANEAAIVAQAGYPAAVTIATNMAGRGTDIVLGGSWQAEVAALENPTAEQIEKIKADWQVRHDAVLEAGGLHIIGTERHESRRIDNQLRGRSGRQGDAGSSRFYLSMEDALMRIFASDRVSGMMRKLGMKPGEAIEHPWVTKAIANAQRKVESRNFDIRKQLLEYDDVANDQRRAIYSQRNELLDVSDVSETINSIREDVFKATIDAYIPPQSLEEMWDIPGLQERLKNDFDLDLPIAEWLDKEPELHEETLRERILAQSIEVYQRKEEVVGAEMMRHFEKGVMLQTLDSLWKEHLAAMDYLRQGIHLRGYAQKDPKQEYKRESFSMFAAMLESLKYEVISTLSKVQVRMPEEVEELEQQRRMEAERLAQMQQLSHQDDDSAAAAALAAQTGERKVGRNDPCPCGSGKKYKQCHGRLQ

For `Cc1ccc(NC(=O)C2CSCN2C(=O)c2cc[nH]n2)c(C)c1` (stereo not given), the Percent Effect in [1] is -2.87%; in assay [2], 5.13%; in assay [3], 9.07%; with Trypanosoma cruzi, 4.79%; in [4], -0.41%; in assay [5], 0.768%. Besides, the Percent Effect in the assay listed under Homo sapiens was -8.73%; in [6] it was 3.35%; in assay [7] it was 20.5%; in [8], -1.03%.

For `CN1[C@@H](C(=O)NCC2CC2)C[C@@H]2CN(Cc3ccco3)C[C@@H]21`, the Percent Effect in assay [1] is -3.17%; in [2], 19.5%; in assay [3], -3.11%; in the assay on Trypanosoma cruzi, -6.57%; in assay [4], 3.65%; in assay [5] it was 19.5%. In addition, the Percent Effect in the assay filed under Homo sapiens was 13.8%; in [6], 5.8%; in assay [7] it was 10%; in assay [8] it was -4.24%.

In the case of `CCc1nc(C2CCCN2C(=O)c2ncoc2CC)no1` (stereo not given), the Percent Effect in assay [1] was -4.57%; in assay [2], 7.69%; in assay [3], 5.36%; with Trypanosoma cruzi, 10.6%; in [4] it was -4.92%; in assay [5] it was -5.38%. Further, the Percent Effect in the assay filed under Homo sapiens was -5.4%; in assay [6] it was 2.39%; in assay [7], 8.43%; in assay [8] it was 0.961%.

Regarding `O=C(CCN1CCCN(c2nccs2)CC1)Nc1ccccc1`, the Percent Effect in assay [1] is -2.89%; in [2] it was 10.7%; in assay [3], -7.96%; in the assay with Trypanosoma cruzi, -4.82%; in assay [4], -5.76%; in assay [5], 13.2%. Further, the Percent Effect in the assay filed under Homo sapiens was 17.4%; in assay [6], -0.526%; in [7], -5.13%; in assay [8], -12%.

Regarding `CN(C)S(=O)(=O)N1CCN(c2ccnc(N3CCCC3)n2)CC1`, the Percent Effect in [1] was -3.6%; in [2], -2.7%; in assay [3] it was -0.53%; in the assay with Trypanosoma cruzi, 3.01%; in assay [4], -1.75%; in assay [5] it was 8.39%. Besides, the Percent Effect in the assay filed under Homo sapiens was -13.3%; in assay [6], 3.72%; in assay [7], 4.88%; in assay [8], -0.866%.

For the compound `CCn1nc2c(cc1=O)CN(Cc1nc(CCOC)no1)CC2`, the Percent Effect was -2.71% in assay [1]; 5.13% in assay [2]; -1.28% in assay [3]; 4.6% in the assay with Trypanosoma cruzi; 9.43% in assay [4]; 0.427% in assay [5]. Besides, the Percent Effect in the assay filed under Homo sapiens is 4.98%; in assay [6] it was 0.478%; in [7] it was 8.43%; in assay [8], -3.33%.

Take `Cc1nn(C)c(N(C)C)c1CNCc1ccc(OCC(N)=O)cc1`: the Percent Effect in assay [1] was -3.65%; in assay [2], 8%; in assay [3], 0.758%; with Trypanosoma cruzi, -2.61%; in assay [4], -1.33%; in assay [5], 13.2%. In addition, the Percent Effect in the assay listed under Homo sapiens was -6%; in assay [6] it was 5.79%; in assay [7] it was 7.69%; in assay [8], -13.9%.

As for `O=C(c1ccco1)N1C[C@H]2CCCN(CC3CCOCC3)[C@H]2C1`, the Percent Effect in assay [1] is -3.2%; in assay [2], 6.49%; in assay [3], -2.43%; in the assay with Trypanosoma cruzi, -4.77%; in assay [4], -1.62%; in assay [5], 11.9%. For the same compound, the Percent Effect was 1.5% in the assay filed under Homo sapiens, 4.74% in [6], 15.4% in assay [7] and -2.11% in assay [8].

In the case of `Cc1ccc(Cl)cc1N1CCC(CNC(=O)CCn2ccnc2)C1` (stereo not given), the Percent Effect in [1] is -4.06%; in [2], 5.13%; in assay [3], -8.73%; with Trypanosoma cruzi it was 10.8%; in [4], 2.05%; in assay [5], 12.2%. For the same compound, the Percent Effect in the assay listed under Homo sapiens was 9.72%; in [6] it was 12.9%; in assay [7] it was 22.9%; in [8], -4.33%.

`Cc1cc(N2CCC(Cc3ccccc3)CC2)nc(-c2ccncc2)n1`: the Percent Effect in assay [1] was -1.61%; in assay [2] it was -15.6%; in assay [3] it was 11%; in the assay with Trypanosoma cruzi, 14.4%; in assay [4] it was -6.76%; in assay [5], -5.44%. The Percent Effect was -2.83% in the assay filed under Homo sapiens, 18.6% in assay [6], 7.06% in [7] and 4.27% in assay [8].

For `CN1CC(=O)N(c2ccccc2)CC12CCN(CC1CC1)C2` (stereo not given), the Percent Effect is -2.12% in [1]; -1.3% in assay [2]; -3.04% in assay [3]; -6.13% with Trypanosoma cruzi; 1.22% in assay [4]; 10.5% in assay [5]. Also, the Percent Effect was -3.51% in the assay listed under Homo sapiens, -0.526% in assay [6], 0% in [7] and -0.704% in [8].

Turning to `CCOc1ccc(Cl)c(C(=O)NCc2ccc(C(=O)NC)cc2)n1`, the Percent Effect was -5.52% in assay [1]; 15.4% in assay [2]; -5.92% in assay [3]; 4.79% in the assay with Trypanosoma cruzi; 4.92% in assay [4]; 8.62% in assay [5]. Besides, the Percent Effect in the assay listed under Homo sapiens turned out to be 9.74%; in [6], 5.26%; in assay [7] it was 20.5%; in [8], 0.666%.
